Screens from PubChem BioAssay.
Compounds with a hit are over-represented: about 1.7% of the library has one in this group of screens.
SUMO1-SIM PPI = SUMO1-SIM interaction modulation; P63165; SUMO1 binding to a labelled peptide, TR-FRET, 1 h; inhibition, % at 20 µM; 360,000 tested, 0.33% active; in the data active = inhibition above about 37%
Neddyl block = blocks human cullin neddylation. AID 651699. 360,000 tested, 0.58% active. P61081+Q13564. inhibition, % at 25 µM. TR-FRET cullin neddylation, biochemical; in the data active = inhibition above about 36%
Rin1 Abl inh = blocks binding of human Rin1 to Abl; AID 588664; TR-FRET Rin1/Abl binding, biochemical; 360,000 tested, 0.4% active; P00519+Q13671; inhibition, % at 7.35 µM; in the data active = inhibition above about 5%, passing the limit was not always enough
ATG4B inh = inhibitors of human ATG4B cysteine protease; inhibition, % at 8.33 µM; Q9Y4P1; AID 504462; 340,000 tested, 0.51% active; ATG4B cleavage of LC3-PLA2, NBD-HPC fluorescence, 1 h; in the data active = inhibition above about 40%
The depositor's hits bear a star; · = not tested or not shown.

SMILES	SUMO1-SIM PPI	Neddyl block	Rin1 Abl inh	ATG4B inh
O=C(CCN1C(=O)CC1c1ccco1)N1CCOCC1 (centres undefined)	4	2	2	·
CN(CC(=O)Nc1ccccc1Cl)C(=O)COC(=O)c1ccc(-c2ccc(O)cc2)cc1	3	31*	1	-28
CCC(C)[C@@H](CN)NCC1(c2ccccc2)CC1 (some centres undefined)	37*	-21	-1	-3
NC(=S)n1[nH]c(-c2ccc([N+](=O)[O-])cc2)c(N=Nc2cccc([N+](=O)[O-])c2)c1=O	88*	-38	-3	34
O=C1NC[C@H](Cc2ccc(O)cc2)N(C[C@@H]2CCCN2C[C@H](Cc2ccccc2)N2C[C@H](Cc3ccc(O)cc3)N(CC3CCCCCC3)C(=O)C2=O)C1=O	5	-2	·	·
Cc1sc(NC(=O)c2ccco2)c(CN2CCN(c3ccccn3)CC2)c1C	-6	45*	-8	30
Cc1c(/C=C(\CC(=O)O)c2nc3ccccc3s2)cc(C#N)n1C	-10	43*	-4	4
CCOc1cc(/C=N/NC(=O)c2ccccn2)ccc1OC(=O)c1cccs1	-11	2	2	1
CCOc1cccc(CNc2ccc(O)cc2)c1OCc1ccc(Cl)cc1Cl	68*	-5	1	24
COc1ccc(N(C(=O)c2snc(C(N)=O)c2N)C(C(=O)NCc2ccccc2)c2ccc(O)cc2)cc1OC (centres undefined)	-9	4	-1	1
CC(C(=O)NC1CCCCC1)N1C(=O)C2C3C=CC(C3)C2C1=O (centres undefined)	0	-1	2	-8
COc1ccc(-c2nc(C#N)c(NCc3cccnc3)o2)cc1OC	-3	42*	1	-9
COc1ccc(-c2nc3c4ccccc4ccn3c2CN2CCCCC2)cc1	-1	27	1	-4
COc1ccc(NC(=O)CC(C)c2ccccc2)cc1S(=O)(=O)N1CCOCC1 (centres undefined)	-2	10	2	-6
Nc1c(C(=O)NC2CC2)sc2nc3c(c(-c4ccco4)c12)CC/C3=C/c1ccco1	95*	-13	13*	32
COc1cccc(NC(=O)C2(C)CCN2C(=O)CC2CC2)c1 (centres undefined)	-3	-8	0	·
CC1(C(=O)NS(=O)(=O)c2cccc(F)c2)CCN1C(=O)Cc1cccc2ccccc12 (centres undefined)	4	2	-2	·
Cc1ccccc1C(=O)Nc1ccc(-c2nc3ccc(C(=O)c4ccccc4)cc3[nH]2)cc1	0	-11	8.5*	5
COc1ccc(-n2cc(CNCc3cnc4ccccn34)c(-c3cccc(F)c3)n2)cc1	3	42*	0	0
O=C(NCCc1c[nH]c2ccccc12)c1[nH]c(C(F)(F)F)nc1-c1ccccc1	12	2	1	·
O=C(CSc1nnc(SCc2ccc(Cl)cc2)s1)N/N=C/c1c[nH]c2ccccc12	42*	0	5	29
COc1ccc(Cn2c(C)nc3c(c2=O)c2nc4ccccc4nc2n3Cc2ccco2)cc1	69*	9	-1	10
Cc1cc(NCCCCCCCNc2cc(C)nc3cc([N+](=O)[O-])ccc23)c2ccc([N+](=O)[O-])cc2n1	129*	46*	-8	24
CSc1ccc(C(=O)c2[nH]c(=O)[nH]c2C)cc1	-14	-4	-3	5
CCOc1cc(/C=C2/C(=O)N(c3ccccc3)N=C2C)ccc1OC(=O)c1cccs1	26	4	12*	3
SMILES	SUMO1-SIM PPI	Neddyl block	Rin1 Abl inh	ATG4B inh
CC(=O)Nc1cccc(-c2ccnc3c2CC(C)(C(=O)Nc2cccc(Oc4ccccc4)c2)O3)c1 (centres undefined)	4	1	-2	·
Cc1ccc(C(=O)NNC(=S)NC(=O)c2ccccc2)cc1	5	39*	-3	-2
CCn1c2ccccc2c2cc(/C=N/NC(=O)c3ccc(O)cc3)ccc21	3	·	-1	1
COCCn1c2nc(=O)n(-c3ccccc3)c(=O)c-2nc2ccccc21	-28	2	-1	·
Fc1ccc2[nH]c3c(N4CCc5ccccc5C4)ncnc3c2c1	13	45*	-2	34
O=C(O)CCCCCN1C(=O)/C(=C\c2cn(-c3ccccc3)nc2-c2cccs2)SC1=S	114*	-16	-2	3
O=C(NCc1ccc(F)cc1)c1cc(C2CCCN(C(=O)c3ccc4c(c3)CCO4)C2)on1 (centres undefined)	0	1	-1	·
NC(CCc1ccccc1)c1csc(Nc2nccc(C(F)(F)F)n2)n1 (centres undefined)	-18	-9	2	·
COC(=O)CN1C(=O)[C@@H]2[C@H](C1=O)[C@@H]1CC(C(=O)OC)=C[C@@H](C(=O)OC)[C@@H]3C1=C(C(=O)[C@]3(C)NC(=O)c1ccccc1)[C@@H]2C	5	-14	1	5
COc1ccc(/C=N/NC(=O)c2cc(-c3ccccc3OC)nc3ccccc23)cc1COC(C)=O	1	39*	1	-3
Fc1ccccc1CSc1nnc(-c2cnccn2)n1Cc1ccco1	1	2	3	-7
CC(C)(C)c1cc(=O)n(-c2ccccc2)[nH]1	2	8	13*	9
COc1ccc(-c2cc3nc4ccccc4n3c(N)c2C#N)cc1	87*	·	-4	1
Cc1ccc(C)c(OCCn2ccnc2)c1	6	-1	10*	-5
COc1ccc(NC(=O)C2(C)CCN2CCOc2ccc(C)cc2)cc1OC (centres undefined)	-1	2	2	·
CCOc1ccc(-c2cn3ccccc3n2)cc1[N+](=O)[O-]	-20	-12	-3	5
COc1ccc(Nc2oc(COc3ccc(Cl)cc3)nc2C#N)cc1	42*	9	3	-6
COC(=O)[C@@]12C[C@@H](CC(=O)N3CCSCC3)C(=O)N(Cc3ccc4c(c3)OCO4)C1=CCC(C)(C)C2	-3	2	·	·
O=c1[nH]c2cnn(-c3ccccc3)c2c(=O)n1O	5	16	1	-8
COc1ccc(Oc2nc(-c3ccccc3)ncc2C(=O)O)cc1	-1	-7	6	-1
O=S1(=O)CC(N2CCN(CCO)CC2)CN1Cc1cn(Cc2ccccc2C(F)(F)F)nn1 (centres undefined)	-1	-4	5	·
Cc1ccc(/C=c2\sc3nc(-c4ccco4)nn3c2=O)o1	44*	-17	1	9
Nc1ccc2c(S(=O)(=O)O)cccc2c1S(=O)(=O)O	-3	55*	0	-6
O=C(CSc1nnc(SCc2cccc3ccccc23)s1)N/N=C/c1c[nH]c2ccccc12	2	5	1	-4
COCCCNC(=O)CCC(=O)Nc1ccc2nc(N3CCOCC3)cc(C)c2c1	4	·	1	-1
Cc1ccc(-c2cc(-c3ccc(Cl)cc3)c(C#N)c(N)n2)o1	-13	48*	-1	5
CC(C(=O)Nc1ccc2nccnc2c1)N1C(=O)C2C3C=CC(C3)C2C1=O (centres undefined)	-15	54*	-5	0
